In the library only some 1.6% were active in any assay of this set; here they are far more common.
ABCB6 inh 2: ABCB6 transporter inhibitors, primary screen, K562-ABCB6 cells, flow cytometry, MLPCN library; fluorescence ratio to DMSO, % at 10 µM; 0.19% of 360,000 active; AID 602162, 2011; ATP-binding cassette sub-family B member 6 (Homo sapiens), Q9NP58; K562-ABCB6 porphyrin accumulation, 1 h; stronger effect = lower value;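 active = fluorescence ratio to DMSO below 75%, the collection mean minus 3 SD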;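 note: signal is porphyrin accumulated inside mitochondria; lower ratio means ABCB6 inhibition with less porphyrin fluorescence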
Target sequence (Q9NP58 whole entry, looked up): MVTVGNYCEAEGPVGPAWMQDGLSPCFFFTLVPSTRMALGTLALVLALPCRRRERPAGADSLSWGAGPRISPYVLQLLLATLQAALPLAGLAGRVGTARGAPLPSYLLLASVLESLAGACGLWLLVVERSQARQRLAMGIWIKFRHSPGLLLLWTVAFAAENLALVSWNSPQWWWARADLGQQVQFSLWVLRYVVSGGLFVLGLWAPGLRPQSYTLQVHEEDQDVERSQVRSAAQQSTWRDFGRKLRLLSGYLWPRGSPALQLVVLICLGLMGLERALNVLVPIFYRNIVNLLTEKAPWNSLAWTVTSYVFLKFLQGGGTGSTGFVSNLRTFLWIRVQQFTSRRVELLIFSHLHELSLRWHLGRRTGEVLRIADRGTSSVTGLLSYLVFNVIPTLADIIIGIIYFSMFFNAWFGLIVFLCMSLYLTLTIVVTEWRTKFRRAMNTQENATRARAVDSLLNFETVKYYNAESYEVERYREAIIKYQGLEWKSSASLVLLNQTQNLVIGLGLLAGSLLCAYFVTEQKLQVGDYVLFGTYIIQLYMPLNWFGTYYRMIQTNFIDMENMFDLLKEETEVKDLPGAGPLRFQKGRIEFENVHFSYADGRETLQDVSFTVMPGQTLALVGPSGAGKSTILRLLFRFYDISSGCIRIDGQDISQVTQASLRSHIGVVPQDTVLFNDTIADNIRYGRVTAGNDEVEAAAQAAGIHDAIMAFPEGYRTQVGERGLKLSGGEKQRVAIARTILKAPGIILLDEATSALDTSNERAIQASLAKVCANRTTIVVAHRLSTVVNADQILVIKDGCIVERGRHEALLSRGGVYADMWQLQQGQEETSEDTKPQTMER
RAD54 branch: inhibitors of human RAD54 branch migration, primary screen, biochemical, fluorescence, single point; 0.14% of 360,000 active; DNA repair and recombination protein RAD54-like (Homo sapiens), Q92698; RAD54 Holliday junction branch migration, FAM/BHQ fluorescence; AID 602329, 2012; inhibition, % at 10.4 µM;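 active = mean normalized replicate activity at least 40 and at least half of replicates scoring 40 or more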;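 note: inhibitors cause a drop in the FAM fluorescence signal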
N-glyco inh: increase of ERlucT glycosylation luciferase signal, primary screen, N-linked glycosylation inhibitor project, D54 ERlucT cells, luminescence, set 2; D54 ERlucT glycosylation luciferase reporter, 24 h; percent of 100 nM tunicamycin response; reporter increase, % at 12.5 µM; 0.23% of 360,000 active;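 active = mean luciferase reporter signal, scaled so untreated is 0 and the glycosylation-blocking control 100, at or above a set limit in every replicate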;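 note: luciferase carries N-glycosylation sites so blocking glycosylation raises the light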
Myeloid diff MLP: induction of myeloid progenitor differentiation, primary screen, cell-based, flow cytometry, MLPCN library; AID 624256, 2012; ER-HoxA9 myeloid progenitors, lysozyme-GFP differentiation; calls only at 10 µM; 1% of 360,000 active;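 active = normalized GFP-positive differentiation at or above the plate's own cutoff, the solvent-only control mean plus 3 SD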;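 note: cells exposed to compound for four days before flow analysis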
Vif imaging: HIV Vif self-association inhibitors, primary screen, imaging, HEK293T, single point; HEK293T cells, Vif self-association by quenched fluorescence, 24 h; inhibition, % at 7.49 µM; 0.35% of 340,000 active; AID 602346, 2012; in the data active = inhibition above about 50%, passing the limit was not always enough
ABCB6 inh CP1: ABCB6 transporter inhibitors, confirmation, K562-ABCB6 cells, flow cytometry, cherry pick 1; shares compounds with ABCB6 inh 2; K562-ABCB6 porphyrin accumulation, 1 h; stronger effect = lower value; ratio response (% of DMSO), % at 10 µM; 700 tested, under 10 active; AID 602430, 2012;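 active = repeat-averaged ratio response below 75% of DMSO, the collection mean minus 3 SD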;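 note: median porphyrin fluorescence at 575 nm with 488 nm excitation from mitochondria; lower ratio means less porphyrin signal so ABCB6 inhibition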
DNA binding: DNA binding of candidate compounds, dose response, artefact control for RAD54 inhibitor project, biochemical, fluorescence polarization, cherry-pick | shares compounds with RAD54 branch | Acridine orange-DNA displacement, 20 min | AID 651673, 2012 | AC50, µM (doses to about 35 µM) | 8% of 460 active;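 active = signal drop giving an AC50 within twice the top valid tested concentration of each sample, actives reach about 35 µM in these data; inactive = activity opposite to expected, plus the rest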;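 note: polarization loss reports compound binding to salmon sperm DNA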
Myeloid diff CP1: inducers of myeloid progenitor differentiation, confirmation, cell-based, GFP/Mac1 flow cytometry, cherry pick 01 | calls only | 2% of 2,300 active | ER-HoxA9 myeloid progenitors, GFP/Mac1 double-positive flow | shares compounds with Myeloid diff MLP;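 active = share of green or green-and-red cells above 9 and 9% in run 1 or 4 and 3% in run 2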
GFP autofluor: compound fluorescence in myeloid differentiation counter-screen; shares compounds with Myeloid diff MLP; ER-HoxA9 myeloid progenitors, no estrogen, GFP autofluorescence flow cytometry; vehicle wells 0%, positive control 100%; fluorescence response, % (test concentration not listed); 7.4% of 2,300 active; AID 651707;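 active = over 5% cells positive for green fluorescent reporter, or over 2% positive for both it and APC stain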
Large screens that a line does not name were inactive (follow-up assays come after a bar, where shown).

CCCCn1c(O)c(C(CC)=Nc2ccc(OC)cc2OC)c(=O)[nH]c1=O	none
C=CCn1c(O)c(C=NCCCOc2ccc(CC)cc2)c(=O)[nH]c1=S	Myeloid diff MLP active | Myeloid diff CP1 inactive | GFP autofluor inactive
Cc1cc(N2CCN(C)CC2)nc2ccccc12	none
O=c1[nH]c(=S)[nH]c(O)c1/C=C1/C=c2ccccc2=N1	Myeloid diff MLP active | Myeloid diff CP1 inactive | GFP autofluor 16
CCN1CCN(c2ccc(N)c(C)c2)CC1	RAD54 branch 77 | DNA binding inactive
COc1ccc2c(c1)[nH]c1c(C)nccc12	RAD54 branch 71 | DNA binding inactive
CCCCn1c(O)c(C(CC)=Nc2ccc(OCC)cc2)c(=O)[nH]c1=O	ABCB6 inh 2 74 | ABCB6 inh CP1 inactive
CC(=O)c1ccc(OC(NC(=O)c2ccco2)C(Cl)(Cl)Cl)cc1 (centres undefined)	Myeloid diff MLP active (no result: RAD54 branch) | Myeloid diff CP1 inactive | GFP autofluor inactive
CCCCCCC(=O)N/N=C/c1c(O)n(C(C)CC)c(=S)[nH]c1=O (centres undefined)	none | Myeloid diff CP1 inactive | GFP autofluor inactive
CC(=O)N1CCC2(CC1)CC(=O)c1cc(OCC(=O)N3CCC4(CC3)OCCO4)ccc1O2	none (no result: RAD54 branch)
Cc1cccc2c1=NC(=O)/C(=C/c1c(O)[nH]c(=O)[nH]c1=O)C=2	none (no result: RAD54 branch)
O=C(Cc1ccccc1)N1CCCCN2[C@@H](CO)[C@H](c3ccc(-c4ccccc4)cc3)[C@@H]2C1	none (no result: ABCB6 inh 2, N-glyco inh, Myeloid diff MLP, Vif imaging)
CCCCCCC(=O)N/N=C/c1c(O)n(C2CC2)c(=S)[nH]c1=O	none (no result: RAD54 branch)
COc1ccc(C#Cc2ccc([C@@H]3[C@H]4CN(C(=O)Cc5ccncc5)CCCCN4[C@H]3CO)cc2)cc1	none (no result: ABCB6 inh 2, N-glyco inh, Myeloid diff MLP, Vif imaging)
CC(=O)N1CCC2(CC1)CC(=O)c1cc(OCC(=O)N3CCN(C)CC3)ccc1O2	ABCB6 inh 2 58 | ABCB6 inh CP1 inactive
CCOC(=O)C(C)Oc1cc(C)cc2oc(=O)c3c(c12)CCCC3 (centres undefined)	none | Myeloid diff CP1 inactive | GFP autofluor inactive
CC(=O)Nc1ccc([As](=O)(O)c2ccc([N+](=O)[O-])cc2)cc1	none (no result: RAD54 branch) | Myeloid diff CP1 inactive | GFP autofluor inactive
O=C(Nc1cccc(OC(=O)N2CCCCC2)c1)N1CCCCC1	none (no result: Vif imaging) | Myeloid diff CP1 inactive | GFP autofluor inactive
CCOC(=O)c1c(-n2c(C)cc(/C=C3/C(=O)NC(=O)N(CC)C3=O)c2C)sc2c1CCCC2	ABCB6 inh 2 73 | ABCB6 inh CP1 inactive
CN1CCC(N(C)c2nc(-c3ccccc3)nc3ccccc23)CC1	RAD54 branch 67 | DNA binding inactive
O=C(O)[C@@H]1[C@@H](CO)[C@@H]2Cn3c(ccc(-c4cccnc4)c3=O)[C@H]1N2S(=O)(=O)c1ccccc1F	none (no result: ABCB6 inh 2, N-glyco inh, Myeloid diff MLP, Vif imaging)
CCCCn1c(O)c(C(C)=NC(C)c2ccccc2)c(=O)[nH]c1=O (centres undefined)	ABCB6 inh 2 72 (no result: Myeloid diff MLP) | ABCB6 inh CP1 inactive
COC(=O)C[C@H]1CC[C@@H]2NC[C@@H](O)COC[C@H]2O1	none (no result: ABCB6 inh 2, N-glyco inh, Myeloid diff MLP, Vif imaging)
CCC(CC)NCc1c[nH]c2ccccc12	Myeloid diff MLP active (no result: RAD54 branch) | Myeloid diff CP1 inactive | GFP autofluor inactive
